High-throughput results (PubChem BioAssay)
Gli-Sufu antag: Gli-Sufu pathway antagonists, primary screen, luciferase luminescence, Sufu-KO-LIGHT cells, uHTS | Sufu-KO-LIGHT fibroblasts, Gli luciferase reporter luminescence | AID 588413, 2011 | inhibition, % at 5 µM | 340,000 tested, 0.74% active;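 active means inhibition above about 55%, limit read from the data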;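 further: 0% = DMSO-treated cells and 100% = wells with medium but no cells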
697 NFkB inh: inhibitors of PMA/ionomycin-induced NF-kB reporter, 697 cells, primary screen, B-cell NF-kB inhibitor project, cell-based, luminescence, uHTS | inhibition, % at 4 µM | 697 B-cell NF-kB luciferase reporter, 16 h | 330,000 tested, 0.33% active; in the data active means inhibition above about 35%
Mdm2-MdmX inh: inhibitors of human Mdm2-MdmX association, primary screen, cell-based, luminescence, split luciferase, SaOS-2, uHTS; Protein Mdm4 (Homo sapiens) + E3 ubiquitin-protein ligase Mdm2 (Homo sapiens), …; SaOS-2 split-luciferase Mdm2/MdmX complementation; inhibition, % at 8 µM; 330,000 tested, 3% active;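 active means inhibition of at least 50% at 8 µM in the primary screen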
Target sequence (O15151 whole entry, looked up): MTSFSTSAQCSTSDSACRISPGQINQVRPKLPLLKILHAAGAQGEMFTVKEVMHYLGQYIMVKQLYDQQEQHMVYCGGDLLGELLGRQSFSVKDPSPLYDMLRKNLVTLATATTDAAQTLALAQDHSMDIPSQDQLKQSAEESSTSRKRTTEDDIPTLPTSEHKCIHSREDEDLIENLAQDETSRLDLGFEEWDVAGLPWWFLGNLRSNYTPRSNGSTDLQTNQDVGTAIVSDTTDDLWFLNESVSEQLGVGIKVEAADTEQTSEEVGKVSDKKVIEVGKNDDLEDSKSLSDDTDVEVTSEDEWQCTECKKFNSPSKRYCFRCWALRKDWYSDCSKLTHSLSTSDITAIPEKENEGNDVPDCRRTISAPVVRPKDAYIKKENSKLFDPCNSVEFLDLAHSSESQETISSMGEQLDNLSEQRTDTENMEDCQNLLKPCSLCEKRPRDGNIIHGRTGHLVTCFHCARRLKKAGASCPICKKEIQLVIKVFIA
Target sequence (Q00987 whole entry, looked up): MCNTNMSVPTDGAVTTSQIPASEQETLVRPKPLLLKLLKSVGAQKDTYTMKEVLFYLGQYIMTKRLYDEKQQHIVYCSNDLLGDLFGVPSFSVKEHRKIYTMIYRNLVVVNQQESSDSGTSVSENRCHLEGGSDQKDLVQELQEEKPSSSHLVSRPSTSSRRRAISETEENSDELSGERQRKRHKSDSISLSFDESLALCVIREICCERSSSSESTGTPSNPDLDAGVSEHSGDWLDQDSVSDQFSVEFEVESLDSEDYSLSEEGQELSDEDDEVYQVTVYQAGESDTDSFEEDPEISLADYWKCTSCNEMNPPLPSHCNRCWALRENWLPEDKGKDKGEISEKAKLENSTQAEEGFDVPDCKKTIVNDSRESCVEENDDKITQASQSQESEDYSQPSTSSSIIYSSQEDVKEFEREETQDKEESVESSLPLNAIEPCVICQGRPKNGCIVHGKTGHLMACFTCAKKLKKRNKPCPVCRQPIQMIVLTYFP
CSC inhib: cancer stem cell viability inhibitors, primary screen, luminescence. cancer stem cell-like cells viability. AID 2717, 2010. 300,000 tested, 1.1% active. inhibition, % at 7.5 µM; in the data active means inhibition above about 75%; tested in HMLE shEcad cells
Beta apoptosis: inhibitors of cytokine-induced beta cell apoptosis, primary screen, luminescence. INS-1E cytokine-induced death, ATP luminescence, 48 h; percent of positive-control rescue, neutral wells zero. protection from apoptosis, % (test concentration not listed). 300,000 tested, 0.8% active;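 active means Every replicate reaches about 75%, or at least half do and their mean reaches it too, limit read from the data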;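 further: 0% = cytokine-treated negative control wells and 100% = positive control rescue; higher means more ATP so stronger rescue from cytokine killing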
Jurkat NFkB inh: inhibitors of induced NF-kB luciferase reporter, primary screen, TCR NF-kB activation inhibitor project, cell-based, luminescence, uHTS; Jurkat, PMA/ionomycin-induced NF-kB luciferase reporter; inhibition, % at 4 µM; 330,000 tested, 0.53% active; AID 435003, 2010; in the data active means inhibition above about 50%
Mdm2 MdmX conf: Mdm2-MdmX complex disruptors, retested hits, confirmation, luminescence, single concentration; Mdm2-MdmX binding, luminescent assay; 10,000 tested, 55% active; AID 489028, 2010; inhibition, % at 8 µM; shares compounds with Mdm2-MdmX inh; in the data active means inhibition above about 40%
FLuc counter: full-length luciferase signal inhibition, confirmation, counter-screen for Mdm2/MdmX interaction inhibitor project, cell-based, single concentration, SaOS-2; shares compounds with Mdm2-MdmX inh; SaOS-2 full-length luciferase counterscreen, luminescence; inhibition, % at 8 µM; 6,200 tested, 77% active; AID 504607, 2011;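 active means mean inhibition at 8 µM reaching about 37%, which flags the compound as non-specific, limit read from the data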;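 further: p53-null SaOS-2 cells with luciferase driven by a doxycycline-inducible promoter; compound on cells about two nights before reading with doxycycline added after day one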
Starred values were filed as active, the others as inactive. Compounds with a hit are over-represented: about 4.5% of the library has one in this group of screens.

Results for CCOC(=O)N1C(=O)[C@](c2ccc(Cl)cc2)(C(C)C)N1C(=O)OCC ?
Gli-Sufu antag: -4.1; 697 NFkB inh: -2.2; Mdm2-MdmX inh: 79.9*; CSC inhib: 17.0; Beta apoptosis: 11.4; Jurkat NFkB inh: 14.6; Mdm2 MdmX conf: 43.7*; FLuc counter: 49.5*

How did CCCC(=O)Nc1cc(C)cn(Cc2c(F)cccc2Cl)c1=O do in these assays?
Gli-Sufu antag: -7.8; 697 NFkB inh: -4.2; Mdm2-MdmX inh: -1.0; CSC inhib: 8.7; Beta apoptosis: -0.4; Jurkat NFkB inh: 11.1

How did CC(/C=N/NC(=O)c1cc(-c2ccncc2)nc2ccccc12)=C\c1ccco1 do in these assays?
Gli-Sufu antag: 50.0; 697 NFkB inh: -6.5; Mdm2-MdmX inh: 62.7*; Beta apoptosis: 13.4; Jurkat NFkB inh: -20.7; Mdm2 MdmX conf: 61.8*; FLuc counter: 96.9*

Results for CN(C)c1oc(/C=C/c2cccs2)nc1S(=O)(=O)c1ccccc1 ?
Gli-Sufu antag: -3.9; 697 NFkB inh: -9.1; Mdm2-MdmX inh: 6.4; CSC inhib: -1.9; Beta apoptosis: 5.8; Jurkat NFkB inh: -12.7

How did COc1cccc(-n2c(SCC(=O)N3CCc4ccccc43)nnc2-c2c[nH]c3ccccc23)c1 do in these assays?
Gli-Sufu antag: 5.1; 697 NFkB inh: 2.0; Mdm2-MdmX inh: 74.9*; CSC inhib: 37.5; Beta apoptosis: 69.3; Jurkat NFkB inh: -5.2; Mdm2 MdmX conf: 48.9*; FLuc counter: 82.7*

Results for Clc1cccc(CSc2nnc(-c3cccnc3)n2Cc2ccco2)c1 ?
Gli-Sufu antag: 4.9; 697 NFkB inh: 17.2; Mdm2-MdmX inh: -15.0; CSC inhib: -21.1; Beta apoptosis: -7.1; Jurkat NFkB inh: 1.1

How did Cc1cccc(OCCn2c(=S)[nH]c3ccccc32)c1 do in these assays?
Gli-Sufu antag: -5.4; 697 NFkB inh: -17.0; Mdm2-MdmX inh: -7.0; CSC inhib: 12.9; Beta apoptosis: 0.9; Jurkat NFkB inh: -6.4

How did COC(C(=O)N1CCC(CCC(=O)Nc2ccccc2)CC1)c1ccccc1 (stereo not drawn) do in these assays?
Gli-Sufu antag: -8.3; 697 NFkB inh: -30.3; Mdm2-MdmX inh: -29.6; CSC inhib: -1.3; Beta apoptosis: -0.8; Jurkat NFkB inh: -15.8

How did Cn1ncc2c(Nc3ccc(O)cc3)nc(Cl)nc21 do in these assays?
Gli-Sufu antag: 19.1; 697 NFkB inh: -1.1; Mdm2-MdmX inh: 18.3; CSC inhib: -4.8; Beta apoptosis: -4.3; Jurkat NFkB inh: -4.8

What do the screens show for `COc1cccc(/C=C2/Sc3ccc(C(=O)NCCN4CCCC4)cc3NC2=O)c1`?
Gli-Sufu antag: 3.1; 697 NFkB inh: 5.5; Mdm2-MdmX inh: 58.1*; CSC inhib: 31.1; Jurkat NFkB inh: -6.2; Mdm2 MdmX conf: 9.8

How did CN(C)S(=O)(=O)c1ccc(NC(=O)c2cc(-c3cccs3)nc3ccccc23)cc1 do in these assays?
Gli-Sufu antag: 16.4; 697 NFkB inh: 5.7; Mdm2-MdmX inh: 64.0*; CSC inhib: -1.4; Beta apoptosis: 2.0; Jurkat NFkB inh: -3.5; Mdm2 MdmX conf: 61.8*; FLuc counter: 53.0*

What do the screens show for `COc1ccccc1N(CC(=O)Nc1ccccc1C)S(C)(=O)=O`?
Gli-Sufu antag: -8.3; 697 NFkB inh: -10.7; Mdm2-MdmX inh: 13.9; CSC inhib: -3.5; Beta apoptosis: -2.5; Jurkat NFkB inh: -5.4

Results for c1csc(CNc2ncnc3ccc(-c4ccoc4)cc23)c1 ?
Gli-Sufu antag: -27.9; 697 NFkB inh: -47.1; Mdm2-MdmX inh: 65.4*; CSC inhib: 23.5; Beta apoptosis: -35.0; Jurkat NFkB inh: 3.8; Mdm2 MdmX conf: 66.5*; FLuc counter: 21.4

Results for C/C(Cl)=C\Cn1c(O)c(N=NC(N)=S)c2cc(Br)ccc21 ?
Gli-Sufu antag: 13.1; 697 NFkB inh: 17.6; Mdm2-MdmX inh: 74.6*; Beta apoptosis: 29.9; Jurkat NFkB inh: 4.6; Mdm2 MdmX conf: 49.0*; FLuc counter: 74.4*

How did O=C(Nc1ccccc1)c1cccc(S(=O)(=O)NCc2ccco2)c1 do in these assays?
Gli-Sufu antag: 7.4; 697 NFkB inh: -15.8; Mdm2-MdmX inh: 5.9; CSC inhib: 5.7; Beta apoptosis: -1.2; Jurkat NFkB inh: 0.7

Results for CCCOc1ccc(C(=O)Nc2ccc(CN3CCOCC3)cc2)cc1 ?
Gli-Sufu antag: -12.4; 697 NFkB inh: -8.0; Mdm2-MdmX inh: 13.4; CSC inhib: -5.0; Beta apoptosis: -4.1; Jurkat NFkB inh: -11.5

How did CCN(CC)CCCN(C(=O)c1cccc(C)c1)c1nc(-c2ccc(OC)cc2)cs1 do in these assays?
697 NFkB inh: -28.1; Mdm2-MdmX inh: 55.9*; CSC inhib: 7.3; Jurkat NFkB inh: -8.1; Mdm2 MdmX conf: 34.0; FLuc counter: 83.6*

Results for CCCOc1ccc2c(c1)C(=NN=C(N)N)c1cc(OCCC)ccc1-2 ?
Gli-Sufu antag: -5.5; 697 NFkB inh: -19.7; Mdm2-MdmX inh: 95.8*; CSC inhib: 111.6*; Beta apoptosis: 7.7; Jurkat NFkB inh: 14.2; Mdm2 MdmX conf: 33.9

How did O=C(COC(=O)c1ccc(S(=O)(=O)N2CCCCC2)cc1)NCc1ccc(F)cc1 do in these assays?
Gli-Sufu antag: -6.8; 697 NFkB inh: -11.6; Mdm2-MdmX inh: 15.1; Jurkat NFkB inh: -12.8

How did Nc1nc(-c2cc(O)ccc2[N+](=O)[O-])cc(-c2ccccc2)c1[N+](=O)[O-] do in these assays?
Gli-Sufu antag: -98.4; 697 NFkB inh: -37.4; Mdm2-MdmX inh: 64.7*; CSC inhib: 12.9; Beta apoptosis: 62.6; Jurkat NFkB inh: -3.7; Mdm2 MdmX conf: 57.1*; FLuc counter: 54.0*

What do the screens show for `CC(C)n1cnc2c(Nc3cccc(Cl)c3)nc(NCCCO)nc21`?
Gli-Sufu antag: 4.9; 697 NFkB inh: -10.8; Mdm2-MdmX inh: 72.9*; CSC inhib: -7.2; Beta apoptosis: 4.7; Jurkat NFkB inh: -21.1; Mdm2 MdmX conf: 73.8*; FLuc counter: 71.7*

How did O=C(Nc1cccc(S(=O)(=O)NCc2ccco2)c1)c1cc(-c2ccc(F)cc2)nc2ccccc12 do in these assays?
Gli-Sufu antag: -7.1; 697 NFkB inh: 17.7; Mdm2-MdmX inh: 68.9*; CSC inhib: 1.9; Jurkat NFkB inh: -14.3; Mdm2 MdmX conf: 32.2; FLuc counter: 75.9*
